The values below come from PubChem BioAssay (EPA / NIEHS).

In assay [1] the test system is rat Monoamine Oxidase, MAO-A, Central (MAOAC), gene 29253. Put plainly: NVS_ENZ_rMAOAC: NovaScreen (NVS) Enzymatic Assay for rat Monoamine Oxidase, MAO-A, Central (MAOAC) (AID 2283243).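 Further: potency refers to inhibition seen as signal drop below DMSO baseline.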 A digest of the protocol:
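Lysate-based radiometric enzyme assay using rat brain tissue; 1.5 h treatment; 25 uM single-point duplicate screen, concentration-response follow-up; loss of signal versus DMSO.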

Assay [2] has as its target Adenosine receptor A1 (Bos taurus) (UniProt P28190). As to the kind of experiment: NVS_GPCR_bAdoR_NonSelective: NovaScreen (NVS) G Protein-Coupled Receptor Assay for bovine Adenosine Receptor (AdoR), Non-selective Binding (AID 2283244). Summed up: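 Cell-free binding with membranes from bovine striatum: radioligand displaced by test chemical, read after 1 h by filtration and scintillation. Single-point 25 uM duplicate primary, 50 uM top concentration in follow-up curves, DMSO baseline.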

Assay [3] has as its system guinea pig Leukotriene B4 Receptor (LTB4), gene 100379538. As to the kind of experiment: NVS_GPCR_gLTB4: NovaScreen (NVS) G Protein-Coupled Receptor Assay for guinea pig Leukotriene B4 Receptor (LTB4) (AID 2283247). A digest of the protocol:
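Membranes from guinea pig spleen incubated 2 h with radioligand and compound; bound counts measured by filtration and scintillation. Screened first at 25 uM in duplicate, then actives titrated to a 50 uM top concentration relative to DMSO.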

In assay [4] the target is guinea pig Opioid, Kappa 1 Receptor (OpiateK), OPRK1 (gene 100135587) (UniProt P41144). As to the kind of experiment: NVS_GPCR_gOpiateK: NovaScreen (NVS) G Protein-Coupled Receptor Assay for guinea pig Opioid, Kappa 1 Receptor (OpiateK) (AID 2283252).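 Further: radioligand displacement from kappa opioid receptor in guinea pig cerebellar membranes; active means reduced radioligand binding relative to DMSO.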 A digest of the protocol:
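Radioligand competition binding using guinea pig cerebellum membrane fraction; 2 h exposure; filter radiodetection. Single concentration 25 uM (duplicate), follow-up concentration-response for actives.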

Assay [5] addresses sheep Cyclooxygenase-1 (Cox1), PTGS1 (gene 443551) (UniProt P05979). As to the kind of experiment: NVS_ENZ_oCOX1: NovaScreen (NVS) Enzymatic Assay for sheep Cyclooxygenase-1 (Cox1) (AID 2283239).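 Further: actives reduce cyclooxygenase activity so potencies are for inhibitors.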 Summed up:
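Absorbance read-out of cyclooxygenase activity in a cell-free preparation from sheep seminal vesicles, taken 0.66 hour after dosing. Initial testing was in duplicate at 25 uM, and confirmatory testing was run in concentration series.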

The test system of assay [6] is bovine Angiotensin II Receptor Type 2 (AT2), gene 407157. Put plainly: NVS_GPCR_bAT2: NovaScreen (NVS) G Protein-Coupled Receptor Assay for bovine Angiotensin II Receptor Type 2 (AT2) (AID 2283240). Summed up:
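Radioligand displacement on bovine cerebellar membranes, 1 hour incubation, filter-based scintillation counting; loss of signal vs DMSO. Duplicate single-point screen at 25 uM, then concentration-response to 50 uM maximum.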

The target in assay [7] is rat Monoamine Oxidase, MAO-B, Central (MAOBC), Maob (gene 25750) (UniProt P19643). As to the kind of experiment: NVS_ENZ_rMAOBC: NovaScreen (NVS) Enzymatic Assay for rat Monoamine Oxidase, MAO-B, Central (MAOBC) (AID 2283238). Summed up:
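Here MAO-B activity in rat brain preparations is quantified radiometrically, counts taken at 1.17 hours. Concentration-response runs reach 50 uM, with plate controls, and values are fitted as loss of signal from the DMSO baseline.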

In assay [8] the target is guinea pig Leukotriene D4 Receptor (LTD4), CYSLTR1 (gene 100135514) (UniProt Q2NNR5). As to the kind of experiment: NVS_GPCR_gLTD4: NovaScreen (NVS) G Protein-Coupled Receptor Assay for guinea pig Leukotriene D4 Receptor (LTD4) (AID 2283248). Summed up:
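Guinea pig lung membrane preparation; bound radioligand measured by filter scintillation after 1 h, loss of signal versus DMSO marking displacement. Compounds tested at 25 uM in duplicate, hits retested to max 50 uM.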

For assay [9], the target named is rat Monoamine Oxidase, MAO-B, Peripheral (MAOBP), Maob (gene 25750) (UniProt P19643). As to the kind of experiment: NVS_ENZ_rMAOBP: NovaScreen (NVS) Enzymatic Assay for rat Monoamine Oxidase, MAO-B, Peripheral (MAOBP) (AID 2283242).
For assay [10], the target named is human Serotonin, 5-Hydroxytryptamine Receptor 5A (5HT5A), HTR5A (gene 3361) (UniProt P47898). As to the kind of experiment: NVS_GPCR_h5HT5A: NovaScreen (NVS) G Protein-Coupled Receptor Assay for human Serotonin, 5-Hydroxytryptamine Receptor 5A (5HT5A) (AID 2283251). A digest of the protocol:
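Membranes from HEK293 cells, radioligand binding read by filtration and scintillation after 1 h. Single-concentration duplicate testing at 25 uM, then concentration-response for actives; positive-direction fitting relative to DMSO.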

Records with an inconclusive call do not appear. Active and inactive are the calls of the source. How the source made its calls: active means hit-call score of the fitted dose curve at least 0.9, where 1 is the maximum; inconclusive means response in the unintended direction; inactive means score below 0.9.

By AC50 is commonly meant the concentration at which the activity in the assay is half-maximal.

Chain of rat Monoamine Oxidase, MAO-B, Central (MAOBC), Maob (gene 25750) (P19643 whole entry, looked up): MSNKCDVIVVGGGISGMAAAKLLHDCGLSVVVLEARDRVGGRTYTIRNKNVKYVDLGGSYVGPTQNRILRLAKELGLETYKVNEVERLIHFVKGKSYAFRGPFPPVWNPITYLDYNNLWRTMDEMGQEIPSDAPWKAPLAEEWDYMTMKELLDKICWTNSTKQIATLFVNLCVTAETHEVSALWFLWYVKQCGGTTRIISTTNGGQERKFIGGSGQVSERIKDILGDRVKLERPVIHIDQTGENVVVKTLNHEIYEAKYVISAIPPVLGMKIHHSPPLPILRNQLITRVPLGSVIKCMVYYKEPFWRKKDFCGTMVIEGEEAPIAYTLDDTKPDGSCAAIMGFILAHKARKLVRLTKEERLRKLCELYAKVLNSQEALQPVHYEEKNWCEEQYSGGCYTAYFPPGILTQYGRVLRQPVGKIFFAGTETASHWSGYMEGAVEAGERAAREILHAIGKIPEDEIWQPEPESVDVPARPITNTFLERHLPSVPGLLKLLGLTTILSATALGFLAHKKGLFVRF
Chain of guinea pig Opioid, Kappa 1 Receptor (OpiateK), OPRK1 (gene 100135587) (P41144 whole entry, looked up): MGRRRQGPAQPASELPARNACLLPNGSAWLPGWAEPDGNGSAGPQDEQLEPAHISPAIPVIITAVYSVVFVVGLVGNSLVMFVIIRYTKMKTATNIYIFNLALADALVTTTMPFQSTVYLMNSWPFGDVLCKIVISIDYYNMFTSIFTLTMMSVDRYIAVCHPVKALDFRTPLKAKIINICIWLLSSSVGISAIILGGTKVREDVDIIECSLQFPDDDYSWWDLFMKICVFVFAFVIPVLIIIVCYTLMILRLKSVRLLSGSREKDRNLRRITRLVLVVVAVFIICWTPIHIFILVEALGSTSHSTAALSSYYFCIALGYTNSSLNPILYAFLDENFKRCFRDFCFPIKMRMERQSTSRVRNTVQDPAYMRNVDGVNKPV
Chain of sheep Cyclooxygenase-1 (Cox1), PTGS1 (gene 443551) (P05979 whole entry, looked up): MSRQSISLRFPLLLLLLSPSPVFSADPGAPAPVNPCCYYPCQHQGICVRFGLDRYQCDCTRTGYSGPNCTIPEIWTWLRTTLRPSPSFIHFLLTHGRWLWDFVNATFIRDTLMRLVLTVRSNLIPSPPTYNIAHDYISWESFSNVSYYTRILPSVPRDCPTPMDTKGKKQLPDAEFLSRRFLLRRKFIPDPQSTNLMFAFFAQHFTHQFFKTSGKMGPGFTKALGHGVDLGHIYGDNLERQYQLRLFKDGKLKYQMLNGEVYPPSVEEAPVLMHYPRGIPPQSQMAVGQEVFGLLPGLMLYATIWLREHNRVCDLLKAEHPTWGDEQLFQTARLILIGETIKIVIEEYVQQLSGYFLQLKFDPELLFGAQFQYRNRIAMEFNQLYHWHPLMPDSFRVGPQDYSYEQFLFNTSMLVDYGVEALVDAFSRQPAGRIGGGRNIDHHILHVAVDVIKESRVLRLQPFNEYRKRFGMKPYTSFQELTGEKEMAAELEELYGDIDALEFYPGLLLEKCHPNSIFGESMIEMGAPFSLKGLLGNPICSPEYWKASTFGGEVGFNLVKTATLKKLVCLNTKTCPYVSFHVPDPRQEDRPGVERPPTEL
Chain of Adenosine receptor A1 (Bos taurus) (P28190 whole entry, looked up): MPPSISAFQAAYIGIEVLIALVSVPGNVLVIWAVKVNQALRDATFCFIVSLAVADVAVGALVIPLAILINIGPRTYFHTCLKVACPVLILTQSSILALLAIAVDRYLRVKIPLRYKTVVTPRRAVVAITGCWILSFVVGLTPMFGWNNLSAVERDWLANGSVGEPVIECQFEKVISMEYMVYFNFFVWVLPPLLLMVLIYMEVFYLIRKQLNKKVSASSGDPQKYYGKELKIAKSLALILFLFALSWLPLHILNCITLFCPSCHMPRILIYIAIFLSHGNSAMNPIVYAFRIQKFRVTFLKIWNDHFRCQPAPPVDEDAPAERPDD
Chain of rat Monoamine Oxidase, MAO-B, Peripheral (MAOBP), Maob (gene 25750) (P19643 whole entry, looked up): as the sequence (P19643 whole entry, looked up) above
Chain of guinea pig Leukotriene D4 Receptor (LTD4), CYSLTR1 (gene 100135514) (Q2NNR5 whole entry, looked up): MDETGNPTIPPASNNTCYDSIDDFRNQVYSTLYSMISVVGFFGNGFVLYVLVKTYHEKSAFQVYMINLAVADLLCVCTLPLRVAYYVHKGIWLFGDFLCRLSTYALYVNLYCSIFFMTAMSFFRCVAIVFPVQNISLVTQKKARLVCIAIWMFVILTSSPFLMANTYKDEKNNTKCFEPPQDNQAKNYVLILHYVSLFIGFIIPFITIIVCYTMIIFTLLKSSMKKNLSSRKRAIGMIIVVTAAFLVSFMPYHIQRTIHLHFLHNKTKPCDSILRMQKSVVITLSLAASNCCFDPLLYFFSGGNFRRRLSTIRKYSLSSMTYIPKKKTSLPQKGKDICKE
Chain of human Serotonin, 5-Hydroxytryptamine Receptor 5A (5HT5A), HTR5A (gene 3361) (P47898 whole entry, looked up): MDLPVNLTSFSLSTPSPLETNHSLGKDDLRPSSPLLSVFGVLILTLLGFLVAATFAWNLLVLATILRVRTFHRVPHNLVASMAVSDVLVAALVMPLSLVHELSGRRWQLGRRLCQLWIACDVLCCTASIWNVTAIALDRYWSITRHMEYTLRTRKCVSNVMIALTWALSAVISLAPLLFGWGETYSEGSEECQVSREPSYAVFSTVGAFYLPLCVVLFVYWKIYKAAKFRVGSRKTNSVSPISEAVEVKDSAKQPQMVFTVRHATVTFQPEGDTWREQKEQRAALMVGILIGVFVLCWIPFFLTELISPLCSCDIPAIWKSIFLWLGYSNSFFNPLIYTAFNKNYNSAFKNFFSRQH

For the compound `c1ccc2c(c1)Nc1ccccc1S2`, the AC50 in assay [1] is 9.71 µM (active). As to `CSC(C)(C)C=NO`, the call in [2], in assay [3] and in assay [4] was inactive. With `CCC(C)(C)c1ccc(O)cc1`, in assay [3], the AC50 is 25 µM (active). For the compound `Nc1cc2c3c(c1)C(c1ccccc1)=N[C@@H](NC(=O)c1cccnc1)C(=O)N3CC2`, the AC50 in assay [5] is 15.1 µM (active).

For the compound `Nc1ccc2ccccc2c1`, the AC50 in assay [1] was 19.4 µM (active). For `O=c1[nH]c2ccccc2c(=O)o1`, the AC50 in [5] was 4.96 µM (active). For the compound `Cc1ccc(N)cc1N`, the outcome in assay [6] was inactive. In the case of `Cc1ccc2c(c1N)C(=O)c1ccccc1C2=O`, the AC50 in assay [1] is 25 µM (active). Take `Cc1ccc(O)cc1C`: the AC50 in assay [7] is 47 µM (active). For the compound `[N-]=[N+]=[N-]`, the compound was called inactive in [7]. Regarding `CCOP(=S)(S)OCC`, the outcome in assay [5] was inactive. For `ClC(Cl)c1ccccc1`, the result in [8] was inactive. As to `CCOP(=S)(OCC)SCS(=O)(=O)CC`, the AC50 in assay [1] was 7.29 µM (active). `CCOC(=O)c1ccccc1C(=O)OCC`: in assay [9], the call was inactive. Besides, in [1], the AC50 was 15.2 µM (active).

For `CCCN(CCC)c1c([N+](=O)[O-])cc(C(C)C)cc1[N+](=O)[O-]`, in [2], the compound was called inactive.

As to `c1nc[nH]n1`, the compound was classed as inactive in [8]. `CCCCCCCc1ccc(O)cc1`: in [7], the AC50 was 25 µM (active).

For `CCCCN(CCCC)SN(C)C(=O)Oc1cccc2c1OC(C)(C)C2`, in [10], the compound was classed as inactive. Turning to `CC1(C)CN=C(NN=C(/C=C/c2ccc(C(F)(F)F)cc2)/C=C/c2ccc(C(F)(F)F)cc2)NC1`, the AC50 in assay [5] was 5.74 µM (active). In the case of `ClC(Cl)(Cl)c1ccccc1`, the call in assay [7] was inactive. In the case of `CCN(CC)c1ccccc1`, the compound was called inactive in assay [9]. With `Nc1ccc(Cl)cc1`, the call in [5] was inactive. Take `CC(C)(C)OOC(C)(C)C`: in assay [7], the AC50 is 13.1 µM (active). `CCOP(=S)(OCC)SCSCC`: the compound was called inactive in assay [5]. Turning to `Cc1cc(C)c(C(=O)P(=O)(c2ccccc2)c2ccccc2)c(C)c1`, in assay [4], the half-maximal activity concentration (AC50) was 25 µM (active).

On to `Nc1ccc([N+](=O)[O-])cc1Cl`, for which, in assay [1], the AC50 is 15.1 µM (active).

Take `O=C(O)C1C(C(=O)O)C2(Cl)C(Cl)=C(Cl)C1(Cl)C2(Cl)Cl` (centres undefined): in assay [3], the half-maximal activity concentration (AC50) is 2.88 µM (active).

Regarding `Oc1ccc(I)cc1`, the AC50 in assay [1] was 19.9 µM (active). Take `O=c1ssc(Cl)c1Cl`: the outcome in assay [5] was inactive. On to `CCCCOCCOP(=O)(OCCOCCCC)OCCOCCCC`, for which the AC50 in assay [4] was 16.5 µM (active).

In the case of `CC(=O)c1ccc(-c2ccccc2)cc1`, in assay [1], the AC50 was 18.6 µM (active).
